# Source: PubChem BioAssay AID574 (The Scripps Research Institute Molecular Screening Center, 2007)
# The whole screen tested about 65,000 compounds, of which about 450 (0.69%) were called active.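 How the source made its calls: active means activation above a set limit, the screen-wide mean activation plus 3 SD (cut at about 8.5% in these data); inactive means the rest.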 Many of the other results were omitted from the sample, so actives are more common in it than they were. Where a SMILES comes first, the peptide text is derived from it. The star is where a group is joined. Bz = O=C(c1ccccc1)*
# Target: 5-hydroxytryptamine receptor 1E (Homo sapiens) (UniProt P28566)
# Assay: 5-HT1E receptor agonists, primary screen, cell-based, HTS (AID 574);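 further: 100% = positive control agonist at 1 µM giving full maximal response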
# Conditions: CHO 5-HT1E Ga15 NFAT-bla reporter, FRET; at 6 µM; stronger effect = higher value; 0% DMSO wells, 100% control agonist wells
# Chain of 5-hydroxytryptamine receptor 1E (Homo sapiens) (P28566 whole entry, looked up): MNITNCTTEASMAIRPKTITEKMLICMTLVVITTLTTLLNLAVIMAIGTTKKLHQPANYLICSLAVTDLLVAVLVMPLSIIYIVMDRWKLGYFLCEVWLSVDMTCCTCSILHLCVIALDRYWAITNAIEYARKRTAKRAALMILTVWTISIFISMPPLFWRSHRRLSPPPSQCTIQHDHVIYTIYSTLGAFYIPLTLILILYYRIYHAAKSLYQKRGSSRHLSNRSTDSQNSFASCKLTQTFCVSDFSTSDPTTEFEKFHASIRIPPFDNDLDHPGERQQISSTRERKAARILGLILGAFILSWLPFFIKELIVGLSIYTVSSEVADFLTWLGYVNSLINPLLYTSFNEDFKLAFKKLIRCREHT
row,Compound,activation
1,O=C(NC(Cc1ccccc1)C(=O)N1CCCC1C(=O)O)c1ccccc1 (stereo not drawn) (Bz-Phe-Pro-OH; configuration not given here),-0.4% (inactive)
2,CN(C(=O)C1CCOC1)c1nnc(-c2cccnc2)s1 (stereo not drawn),-1.1% (inactive)
3,CCC(C)Sc1nc2c(c(=O)[nH]c(=O)n2C)n1CC(O)COc1cccc2ccccc12 (stereo not drawn),1.1% (inactive)
4,Cc1ccc(-n2nc3c(c2NC(=O)c2ccc4c(c2)OCO4)CSC3)c(C)c1,-0.1% (inactive)
5,COc1ccc(C(=O)n2nc(-c3ccc(C)cc3)nc2N)cc1OC,0% (inactive)
6,CCC1CCCCN1CCNS(=O)(=O)c1ccc2c(c1)CCN2C(C)=O (stereo not drawn),-0.3% (inactive)
7,CC1CCCC(NC(=O)CN2CCN(Cc3ccc(Cl)cc3)C2=O)C1C (stereo not drawn),-0.6% (inactive)
8,CCOC(=O)Cn1c2c(c(-c3ccccc3OC)cc1=O)CCCC2,-0.4% (inactive)
9,O=C(COc1ccccc1)NCc1ccc2c(c1)OCO2,-0.5% (inactive)
10,COc1ccc(C(=O)Nc2cccnc2)cc1C(=O)Nc1cccnc1,0.1% (inactive)
11,COc1ccc(S(=O)(=O)Nc2ccc3c(c2)OCO3)cc1Cl,-1.3% (inactive)
12,Cc1cc(C)c(C)c(S(=O)(=O)Nc2ccc(O)cc2)c1C,-0.5% (inactive)
13,Cc1ccc(-c2cc(C(F)(F)F)n3nc(C(=O)N4CCCC4)cc3n2)cc1,0.8% (inactive)
14,O=C(O)C1CCN1C1CCCCC1 (stereo not drawn),-0.7% (inactive)
15,Cc1nc2ccc(NC(=O)N3CCC(c4ccccc4)C3)cc2nc1C (stereo not drawn),-0.6% (inactive)
16,Cc1ccc2nc(-c3ccc(SCC(=O)Nc4cc(C)on4)nc3)[nH]c2c1,-0.4% (inactive)
17,COc1cccc2cc(C(C)N(CCCN3CCOCC3)C(=O)Nc3ccc(Cl)cc3)oc12 (stereo not drawn),15.9% (active)
18,Cc1ccnc(SCCn2c(N(C)Cc3ccccc3)nc3c2c(=O)n(C)c(=O)n3C)n1,-0.1% (inactive)
19,C=CCn1c(COc2ccccc2)nnc1SCC(=O)NCC(=O)OCC,-0.3% (inactive)
20,CCn1c(CNc2ccc(OC)cc2)nnc1SCC(=O)c1ccc(OC)cc1,0.6% (inactive)
21,O=C(CCn1c(=S)[nH]c2ccccc2c1=O)NCCCN1CCCC1=O,-0.3% (inactive)
22,O=C(c1ccc2c(c1)C(=O)N(c1ccc(Cl)cc1)C2=O)N1CCN(c2ccccn2)CC1,0.4% (inactive)
23,N#Cc1nc(Cc2ccccc2)oc1NCCc1ccccc1,-0.8% (inactive)
24,N#Cc1nc(Cc2cccc3ccccc23)oc1NCc1ccc2c(c1)OCO2,10.4% (active)
25,C=CCn1c(N)c(S(=O)(=O)c2cccs2)c2nc3ccccc3nc21,0.2% (inactive)
26,CCN(CC)C(=O)CCC(=O)Nc1ccc(C(=O)OC)cc1,20.5% (active)
27,CC(=O)OCc1cc(=O)n(C)c(=O)n1C,-1.2% (inactive)
28,COc1cccc2cc(C(=O)N(C)C)c(=O)oc12,0.2% (inactive)
